Reference: PubChem BioAssay
Active and inactive are the calls of the source.

How the values were obtained:
[1] = anti-His antibody binders, primary screen, artefact control for SMM control protein annotation, biochemical, small-molecule microarray, 635 nm fluorescence (AID 1128); conditions: anti-His Alexa647 antibody binding, higher = more signal;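 note: score merges feature fluorescence with signal-to-noise for each printed compound spot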
[2] = system: Human papillomavirus type 1a E7 protein (residues 1-88); assay: HPV1a E7 small-molecule binders, primary screen, biochemical, small-molecule microarray, residues 1-88, 635 nm (AID 1129); conditions: small-molecule microarray binding, fluorescence 635 nm; higher = more signal
[3] = biological target: Focal adhesion kinase 1 (Homo sapiens) (UniProt Q05397); assay: small-molecule microarray binders of FAK, primary screen, biochemical, 635/667 nm fluorescence, BSA, DTT (AID 1130); conditions: PTK2 binding, 635 nm fluorescence, higher = more signal;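 note: composite of spot emission at 667 nm and signal to noise over triplicate slides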
[4] = system: Fibrinogen (Alexa647-labelled); assay: fibrinogen binders on compound microarrays, profiling panel, artefact control for SMM control-protein annotation, biochemical, small-molecule microarray, 635/667 nm fluorescence (AID 1131); conditions: fibrinogen-A647 binding fluorescence, higher = more signal;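 note: z-score merges 667 nm fluorescence with per-spot signal-to-noise over triplicate slides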
[5] = biological target: Follistatin (Homo sapiens) (UniProt P19883); assay: follistatin binders on small-molecule microarrays, primary screen, biochemical, small-molecule microarray, 635/667 nm fluorescence (AID 1132); conditions: FST binding, 635 nm fluorescence, higher = more signal
[6] = biological target: Fibroblast growth factor 2 (Homo sapiens) (UniProt P09038); assay: FGF2 binders on small-molecule microarrays, primary screen, biochemical, small-molecule microarray, 635/667 nm fluorescence (AID 1133); conditions: small-molecule microarray binding, FGF2, fluorescence 635/667; higher = more signal
[7] = mitochondrial membrane potential change in A549 cells, profiling panel, cell-based, JC-1 fluorescence, basal, 24 h, 100 nL (AID 1138); conditions: higher = more signal;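 note: A549 lung adenocarcinoma cells under basal conditions with no added stimulus; test concentration not given here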
[8] = system: Lefty1; assay: Lefty1 binders on small-molecule microarrays, primary screen, biochemical, small-molecule microarray, 635/667 nm fluorescence (AID 1139); conditions: small-molecule microarray binding, fluorescence 635/667; higher = more signal
[9] = system: wheat germ agglutinin (Triticum aestivum), Alexa647-labelled; assay: wheat germ agglutinin binders on compound microarrays, profiling panel, artefact control for SMM control-protein annotation, biochemical, small-molecule microarray, 635/667 nm fluorescence (AID 1140); conditions: WGA-A647 binding, 635 nm fluorescence, higher = more signal;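 note: score merges 667 nm feature emission with signal to noise over triplicate slides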
[10] = biological target: Luciferin 4-monooxygenase (Photinus pyralis) (UniProt P08659); assay: firefly luciferase enzyme inhibitors, primary screen, biochemical, luminescence, purified enzyme, 2006 set (AID 1141); conditions: SteadyGlo luminescence, 30 min, higher = more signal, called active from +8 up or from −8 down;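 note: cell-free assay with purified firefly luciferase at 100 ng per well in PBS; test concentration not given here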
Chain of Luciferin 4-monooxygenase (Photinus pyralis) (P08659 whole entry, looked up): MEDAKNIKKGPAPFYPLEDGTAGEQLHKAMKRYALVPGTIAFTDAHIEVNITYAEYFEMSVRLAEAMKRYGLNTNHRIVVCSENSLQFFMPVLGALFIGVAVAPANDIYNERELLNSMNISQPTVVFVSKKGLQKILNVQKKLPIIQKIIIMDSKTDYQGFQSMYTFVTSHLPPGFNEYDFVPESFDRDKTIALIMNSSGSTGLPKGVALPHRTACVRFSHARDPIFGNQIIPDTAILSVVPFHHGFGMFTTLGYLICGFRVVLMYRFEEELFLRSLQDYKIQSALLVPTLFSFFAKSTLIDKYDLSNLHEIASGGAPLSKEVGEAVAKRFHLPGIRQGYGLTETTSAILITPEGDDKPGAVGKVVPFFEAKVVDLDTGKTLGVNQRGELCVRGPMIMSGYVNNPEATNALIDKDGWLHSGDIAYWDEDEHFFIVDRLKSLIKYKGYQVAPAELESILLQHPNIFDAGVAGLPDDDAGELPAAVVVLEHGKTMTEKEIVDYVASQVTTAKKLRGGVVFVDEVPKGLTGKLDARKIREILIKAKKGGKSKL

Chain of Fibroblast growth factor 2 (Homo sapiens) (P09038 whole entry, looked up): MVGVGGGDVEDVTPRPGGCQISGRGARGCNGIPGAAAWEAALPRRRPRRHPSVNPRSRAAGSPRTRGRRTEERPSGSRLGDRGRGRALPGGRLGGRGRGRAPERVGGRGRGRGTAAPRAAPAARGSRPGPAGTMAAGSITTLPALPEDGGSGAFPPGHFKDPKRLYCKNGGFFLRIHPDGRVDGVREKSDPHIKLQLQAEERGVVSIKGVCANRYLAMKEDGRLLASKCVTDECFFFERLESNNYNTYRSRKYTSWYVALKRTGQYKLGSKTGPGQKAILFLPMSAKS
Chain of Follistatin (Homo sapiens) (P19883 whole entry, looked up): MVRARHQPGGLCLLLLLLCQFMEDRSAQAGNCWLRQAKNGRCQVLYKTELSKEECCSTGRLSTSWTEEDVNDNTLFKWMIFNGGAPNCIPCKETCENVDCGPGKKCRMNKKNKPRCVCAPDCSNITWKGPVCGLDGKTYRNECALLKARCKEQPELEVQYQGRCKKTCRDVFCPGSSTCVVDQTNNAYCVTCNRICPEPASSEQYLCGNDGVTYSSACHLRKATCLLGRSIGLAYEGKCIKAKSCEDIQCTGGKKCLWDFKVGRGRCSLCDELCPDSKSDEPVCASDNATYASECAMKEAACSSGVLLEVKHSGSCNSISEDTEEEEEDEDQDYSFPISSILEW
Chain of Focal adhesion kinase 1 (Homo sapiens) (Q05397 whole entry, looked up): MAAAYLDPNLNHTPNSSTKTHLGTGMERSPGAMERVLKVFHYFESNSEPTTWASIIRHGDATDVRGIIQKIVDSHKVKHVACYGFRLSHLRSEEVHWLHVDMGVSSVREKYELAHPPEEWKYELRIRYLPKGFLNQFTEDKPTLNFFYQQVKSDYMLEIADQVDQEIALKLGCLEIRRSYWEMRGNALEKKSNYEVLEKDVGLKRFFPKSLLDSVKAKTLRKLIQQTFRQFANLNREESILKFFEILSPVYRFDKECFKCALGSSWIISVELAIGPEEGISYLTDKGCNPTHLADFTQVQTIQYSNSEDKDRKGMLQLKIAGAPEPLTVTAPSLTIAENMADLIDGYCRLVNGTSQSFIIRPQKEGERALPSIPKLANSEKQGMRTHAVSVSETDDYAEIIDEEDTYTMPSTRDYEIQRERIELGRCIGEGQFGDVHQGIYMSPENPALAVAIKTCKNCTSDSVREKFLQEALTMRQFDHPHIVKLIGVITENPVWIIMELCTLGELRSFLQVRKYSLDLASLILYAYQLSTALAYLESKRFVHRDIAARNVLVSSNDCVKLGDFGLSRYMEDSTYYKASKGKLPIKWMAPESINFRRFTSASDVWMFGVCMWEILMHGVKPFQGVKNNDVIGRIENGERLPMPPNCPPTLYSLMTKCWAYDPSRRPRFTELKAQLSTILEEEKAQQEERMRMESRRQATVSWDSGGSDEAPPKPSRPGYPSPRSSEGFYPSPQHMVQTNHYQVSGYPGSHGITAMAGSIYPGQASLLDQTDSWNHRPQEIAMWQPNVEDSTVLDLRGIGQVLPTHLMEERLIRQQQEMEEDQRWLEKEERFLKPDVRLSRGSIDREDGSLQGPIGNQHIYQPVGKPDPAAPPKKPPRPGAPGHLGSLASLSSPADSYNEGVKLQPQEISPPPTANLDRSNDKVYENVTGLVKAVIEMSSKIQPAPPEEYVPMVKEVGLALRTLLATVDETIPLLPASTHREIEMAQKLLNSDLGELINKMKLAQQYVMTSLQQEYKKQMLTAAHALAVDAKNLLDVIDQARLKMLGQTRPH

SMILES	composite z-score [1]	composite z-score [2]	composite z-score [3]	composite z-score [4]	composite z-score [5]	composite z-score [6]	z-score [7]	composite z-score [8]	composite z-score [9]	z-score [10]
CC(=O)C1=CCC(c2ccccc2)N(S(=O)(=O)c2ccc(C)cc2)C1 (stereo not given)	1.8	1.19	0.362	0.757	0.798	-0.194	-1.16	0.176	1.21	1.6 (inactive)
CCCCCN1CC=CC23O[C@@H]4/C=C\CCCOC(=O)C4[C@H]2C(=O)N(CCCCCCO)[C@@H]3C1=O (stereo not given in full)	0.599	0.906	0.929	-2.05	-0.679	-0.964	1.05	0.0393	1.14	-3.28 (inactive)
CC(C)(C)N1CC=CC23O[C@@H]4C=CCOC(=O)[C@@H]4[C@H]2C(=O)N(CCCCCO)[C@@H]3C1=O (stereo not given in full)	3.57	-1.45	-0.758	-2.1	-0.889	-0.326	-0.879	-1.17	-1.31	0.107 (inactive)
CC(C)(C)N1CC=CC23O[C@@H]4/C=C\CCCOC(=O)C4[C@H]2C(=O)N(CCO)[C@@H]3C1=O (stereo not given in full)	0.543	0.193	0.19	-0.233	-0.993	-0.57	-0.913	-0.86	0.0851	0.885 (inactive)
COC(=O)[C@@]1(Cc2ccc(OC)cc2)[C@H]2c3cc(C(=O)N4CCCC4)n(CCc4c[nH]c5cc(F)ccc45)c3C[C@H]2CN1C(=O)c1ccccc1	1.46	1.25	0.861	0.994	1.23	0.303	0.509	0.0312	1.18	0.378 (inactive)
COc1ccc([Si](C)(C)[C@H]2[C@H](CCn3cc([C@H](O)c4ccccc4)nn3)O[C@@]3(C(=O)N(Cc4cccc(N5CCC5=O)c4)c4ccccc43)[C@@H]2C)cc1	0.396	0.302	-0.0817	0.435	1.34	1.54	2.35	0.811	0.219	-0.719 (inactive)
O=C1O[C@@H](c2ccccc2)[C@@H](c2ccccc2)N2[C@@H](c3ccc(O)cc3)[C@]3(C(=O)Nc4ccc(C#CC5(O)CCCCCC5)cc43)[C@@H](C(=O)N3CCCCCCC3)[C@H]12	1.47	1.26	2.74	0.962	1.47	1.62	-0.15	1.68	1.4	-0.593 (inactive)
O=C(CS)NCCCCCCNC(=O)[C@H]1C[C@H]2C(=O)NCC(=O)N2[C@H]1c1ccc(O)cc1	0.0346	-0.591	0.147	-0.634	1.11	0.697	0.139	-0.0467	-0.223	-0.199 (inactive)
